About 79,000 compounds went through this panel and 15% of them were active in at least one assay; those are over-represented in the sample as a whole. A number with no mark means an inactive call. The source made the active and inactive calls. Cut-off read from the data, not from the text of the source: active = growth inhibition above about 70%; inactive = the rest.

The nature of the assay: NCI Yeast Anticancer Drug Screen. Data for the sgs1 mgt1 strain (AID 161).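 Note: 0% = growth of cultures given vehicle only.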 To be noted: S. cerevisiae sgs1 mgt1 strain, at 5.0 µM (retest, dose inferred, filed as 0.5), active compounds read high. An outline of the steps:
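Genetically altered yeast, compound exposure, growth inhibition relative to vehicle.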
In the case of `COc1ccc(C(=O)[O][Sn]([c]2ccccc2)([c]2ccccc2)[c]2ccccc2)c(OC)c1OC`, the growth inhibition is 99% (active). Then `CCC(CC)C1(C(=O)OCCN(CC)CC)CCCCC1`, with -2%; and `O=C1OC(=O)C2C1C1C(c3ccccc3)=C(c3ccccc3)C2(O)C2C(=O)OC(=O)C12` (stereo not given), with 16%; and `C/C(=C/CC1CCC2C3=CCC4CC(O)CCC4(C)C3CCC12C)C(C)C(C)C` (stereo not given), with 2%. Regarding `CCC1(CC(=O)O)OCCc2c1[nH]c1c(C)c(Cl)ccc21` (stereo not given), the growth inhibition is 2%.

As to `CN(C)CCCSc1c2ccccc2nc2cccc([N+](=O)[O-])c12`, the growth inhibition was -8%.

As for `CC1OC(OP(=O)(OCc2ccccc2)OCc2ccccc2)C(OC(=O)c2ccccc2)C(OC(=O)c2ccccc2)C1I` (stereo not given), the growth inhibition was 37%. Consider `C#CC(CC(C)CC(C)(C)C)NC` (stereo not given), for which the growth inhibition was 0%. Then `N#CCCN(CCC#N)Cc1cc(-c2ccccc2)ccc1O`, with -2%. As to `Cc1ccc(NC(=O)CCCC(=O)C(C#N)c2ccccc2C)cc1C` (stereo not given), the growth inhibition is -5%. Then `C[C@H]1CC[C@@H]2[C@@H](C)[C@H]3[C@H](C[C@H]4[C@@H]5CC=C6C[C@@H](O)CC[C@]6(C)[C@H]5CC[C@]34C)N2C1`, with 44%; and `Cc1nc(-c2ccc(N=Cc3ccc(N(CCOS(C)(=O)=O)CCOS(C)(=O)=O)cc3)cc2)cs1`, with -2%.

With `COc1ccc2nc3cccc([N+](=O)[O-])c3c(NCCO)c2c1`, the growth inhibition is 82% (active). With `Oc1ccc(C2CCCCC2)cc1`, the growth inhibition was -10%.

As to `CCCCCc1cc(Cl)cc(Cl)c1O`, the growth inhibition was -5%.

The values above are taken from PubChem BioAssay (NCI).
